The values that follow come from PubChem BioAssay AID1851 (National Center for Advancing Translational Sciences (NCATS), 2009).

“And” between values parts separate entries of the source, which are not always exact repeats. Equal values may be shown once. The whole screen tested about 16,000 compounds, of which about 4,000 (25%) were called active. Inconclusive results (about 26%) are left out. The call rests on the fitted dose curve; in most records, active means well fitted curve in the direction sought with a large enough effect; inconclusive means small, poorly fitted or top-dose-only effect, or effect the other way; inactive means no such curve, though single readings can be large or run the other way. These entries were drawn from the full list. A structure can be active in one record and inactive in another.
On the % scale 0 is the no-effect control and ±100 the full control effect.

In this assay the target is Cytochrome P450 2C9 (Homo sapiens) (UniProt P11712). Nature of the assay: Cytochrome panel assay with activity outcomes. Conditions: recombinant CYP, pro-luciferin dealkylation, luminescence, p450-cyp2c9; series mostly up to 57.1 µM.
Chain of Cytochrome P450 2C9 (Homo sapiens) (P11712 whole entry, looked up): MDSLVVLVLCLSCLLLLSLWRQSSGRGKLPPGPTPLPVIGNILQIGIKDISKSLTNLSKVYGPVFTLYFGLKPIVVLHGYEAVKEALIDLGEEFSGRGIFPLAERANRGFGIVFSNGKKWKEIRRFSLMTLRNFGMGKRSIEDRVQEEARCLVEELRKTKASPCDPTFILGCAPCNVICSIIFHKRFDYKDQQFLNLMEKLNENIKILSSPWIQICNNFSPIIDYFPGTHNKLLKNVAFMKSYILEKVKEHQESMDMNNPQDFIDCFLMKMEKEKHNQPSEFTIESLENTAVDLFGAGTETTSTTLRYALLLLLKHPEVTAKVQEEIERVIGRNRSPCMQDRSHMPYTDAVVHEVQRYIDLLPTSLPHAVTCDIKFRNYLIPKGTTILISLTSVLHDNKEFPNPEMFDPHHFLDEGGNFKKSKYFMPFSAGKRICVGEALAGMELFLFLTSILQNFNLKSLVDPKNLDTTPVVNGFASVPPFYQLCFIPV
In the case of `CCOC(=O)N/N=C1/C[C@@H](O)[C@@H](O)[C@@H]2[C@@H]3C(=O)N(Cc4ccc5c(c4)OCO5)C(=O)[C@H]3CC[C@@H]12`, the activity, negative = inhibition is 1.72% [at 11.4 µM] (inactive).
Take `Cc1cc2c(nc1C)CCCCN2C[C@H](C)O/N=C\[C@@H](C)[C@H](OCc1ccccc1)C(C)C`: the activity, negative = inhibition is -8.65% [at 11.4 µM] (inactive).
One may read the AC50 as the midpoint of the concentration-response curve, whichever way the signal moves. Regarding `COCCCNC(=O)c1c(N)n(/N=C/c2ccccn2)c2nc3ccccc3nc12`, the AC50 is 5.62 µM (active).
For the compound `CCc1cccc2nc3c(c([Si](C)(C)C)c12)Cn1c-3cccc1=O`, the concentration at half-maximal activity (AC50) is 20 µM (active).
In the case of `O=C(O)c1cc(=O)c2c(OCC(O)COc3cccc4oc(C(=O)O)cc(=O)c34)cccc2o1`, the activity, negative = inhibition was 10.9% [at 25.6 µM] (inactive).
With `Cc1ccc(/C(C#N)=C/c2cccc([N+](=O)[O-])c2)cc1`, the activity, negative = inhibition is -10.5% [at 11.4 µM] (inactive).
Take `NCCNc1ncnc2ccc(Cl)cc12`: the activity, negative = inhibition was 6.44% [at 11.4 µM] (inactive).
As for `COc1ccccc1NC(=O)CN1CCN(CC(=O)Nc2ccc(OCc3ccccc3)cc2)CC1`, the AC50 is 2.24 µM (active).
Consider `CC(C)OC(=O)C(C)(C)Oc1ccc(C(=O)c2ccc(Cl)cc2)cc1`, for which the AC50 result is “inactive”.
On the same count and under the same terms, the same measure for `O=C(Nc1ccccc1)/C(=C\c1ccc2c(c1)OCO2)NC(=O)c1ccco1`: 10 µM (active).
With `O=C(Nc1cccnc1)c1ccc(COc2cc(Cl)ccc2Cl)o1`, the half-maximal activity concentration (AC50) is 14.1 µM (active).
Still for that read-out and setting: next, `N#CCSc1ncnc2c1cnn2CCO`: “inactive”; `O=C(CSc1nnc(COc2ccccc2)n1-c1ccccc1)c1ccccc1`: 10 µM (active).
With `FC(F)(F)c1ccccc1-c1cc(NCCN2CCOCC2)ncn1`, the activity, negative = inhibition is 26.8% [at 2.29 µM] (inactive).
For the compound `Clc1ccccc1-c1ccc2ncnc(NC3CCNCC3)c2c1`, the activity, negative = inhibition is 20.4% [at 2.29 µM] (inactive).
Consider `COC(=O)c1cc(C#N)c(NCc2ccc(Cl)cc2Cl)nc1C`, for which the AC50 result was “inactive”.
For the compound `CC(=O)c1ccc(N2CCC(c3cc(-c4ccc(Cl)cc4)n[nH]3)CC2)c([N+](=O)[O-])c1`, the concentration at half-maximal activity (AC50) was 3.98 µM (active).
Take `Oc1cc2c(c(Cl)c1O)CCNC[C@H]2c1ccccc1`: the AC50 result is “inactive”.
On the same count and under the same terms, the same measure for `Cc1cc(N2CCOCC2)nc(SCc2ccc(Cl)cc2Cl)n1`: 7.94 µM (active); for `O=C(NC(N1CCCC1)C(Cl)(Cl)Cl)c1ccccc1` (configuration not stated): “inactive”.
The same measure, in the same setting: the same measure for `CC[C@H](C)C(=O)O[C@H]1CCC=C2C=C[C@H](C)[C@H](CC[C@@H]3C[C@H](O)CC(=O)O3)[C@H]21`: “inactive”; for `Cc1ccc(S(N)(=O)=O)cc1NC(=O)/C=C/c1cccs1`: “inactive”; for `CSc1cccc(NC(=O)Cn2cccc2)c1`: 20 µM (active).
On to `O=[N+]([O-])c1ccccc1N/N=C/c1c[nH]c2ccccc12`, for which the AC50 is 7.94 µM (active).
Consider `O=C(C(Cc1ccccc1)N1C(=O)C2C3CCC(C3)C2C1=O)N1CCCCC1` (configuration not stated), for which the AC50 result is “inactive”.
Turning to `O=C(CCCCn1c(=S)[nH]c2ccsc2c1=O)NCc1ccco1`, the half-maximal activity concentration (AC50) is 2.24 µM (active).
For `CN(CC(=O)O)CC(=O)O`, the activity, negative = inhibition was -7.68% [at 11.4 µM] (inactive).
`CC(=O)[C@@]1(O)Cc2c(O)c3c(c(O)c2[C@H](O[C@H]2C[C@H](N)[C@H](O)[C@H](C)O2)C1)C(=O)c1ccccc1C3=O`: the AC50 result is “inactive”.
For `CC(O)(P(=O)(O)O)P(=O)(O)O`, the activity, negative = inhibition was -5.54% [at 25.6 µM] (inactive).
Take `O=C(O)C/C(=C\c1ccco1)C(=O)O`: the activity, negative = inhibition is 4.79% [at 11.4 µM] (inactive).
In the case of `O=C1C(=O)N(Cc2ccc(Cl)c(Cl)c2)c2ccccc21`, the AC50 entry is “inactive”.
Turning to `Cc1nn(Cc2ccc(Cl)cc2)c(C)c1NC(=O)Cn1nc([N+](=O)[O-])c(Cl)c1C`, the AC50 entry was “inactive”.
The same measure, in the same setting: the same measure for `C=CCn1c(COc2ccccc2)nnc1SCC(=O)N/N=C/c1ccc(C)cc1`: 11.2 µM (active); for `CCNc1ncc2nc(-c3ccc(Cl)cc3)c(=O)n(Cc3cccc(OC)c3)c2n1`: “inactive”.
Same read-out and setting: next, `CCNC(=S)NNC(=O)c1cccc(Br)c1`: “inactive”.
Same read-out and setting: the same measure for `CCCn1c(-c2ccccc2)nc2c(=O)n(C)c(=O)[nH]c21`: 12.6 µM (active).
Consider `CCOC(=O)c1cc(-c2ccccc2)sc1NC(=O)c1ccc(OC)cc1`, for which the AC50 is 11.2 µM (active).
On the same count and under the same terms, next, `O=C(c1ccccc1)c1c[nH]c(C(=O)NCCCN2CCOCC2)c1`: “inactive”; `COc1cc(CNCc2ccccn2)ccc1OCc1ccc(Cl)cc1Cl`: “inactive”.
Turning to `CCCCN(C(=O)Nc1ccc(OCC)cc1)C1CCN(C(C)=O)CC1`, the AC50 result is “inactive”.
On the same count and under the same terms, the same measure for `Cc1ccc2nc(SCc3nnc(-c4ccccc4[N+](=O)[O-])o3)c(C#N)cc2c1`: 0.794 µM (active).
Take `CN(C)c1ccc(-c2ccc3ncnc(N(C)C)c3c2)cc1`: the activity, negative = inhibition is -17.4% [at 2.29 µM] (inactive).
For the compound `O=C(O)c1ccccc1C(=O)NNc1ccc(Cl)cc1`, the AC50 result was “inactive”.
Still for that read-out and setting: the same measure for `COc1ccc(-c2nc3cnc(OC)nc3n(C)c2=O)cc1`: “inactive”; for `CCC(=O)O[C@@]1(C(=O)SCF)[C@@H](C)C[C@H]2[C@@H]3C[C@@H](F)C4=CC(=O)C=C[C@@]4(C)[C@]3(F)[C@@H](O)C[C@]21C`: “inactive”.
In the case of `CN(C)CCN1C(=O)C(O)=C(C(=O)c2cc3ccccc3o2)C1c1ccccn1` (configuration not stated), the AC50 result is “inactive”.
Same read-out and setting: the same measure for `COc1cc2cc3c4cc(OC)c(OC)cc4cc[n+]3c(C)c2cc1OC`: “inactive”; for `Cc1ccccc1Oc1ccc(-c2nc(N)nc(N)n2)cc1`: 8.91 µM (active).
Still for that read-out and setting: next, `NC(=O)C1CCN(C(=O)CN2C(=O)c3ccccc3S2(=O)=O)CC1`: “inactive”.
Same read-out and setting: next, `O=C(c1ccco1)N1CCC2(CC1)CN(c1ccccn1)C2`: “inactive”; `CSc1nncc(/C(C)=N\Nc2ccccc2)n1`: 4.47 µM (active).
On to `COC(=O)C/C=C\[C@@H](C)[C@@H](/C=N\O[C@@H](C)c1cn([C@H]2COC[C@H]2O)nn1)OC`, for which the activity, negative = inhibition is -15.9% [at 11.4 µM] (inactive).
The same measure, in the same setting: the same measure for `Cc1ccc(S(=O)(=O)O[C@@H]2[C@H]([C@@H]3COC(C)(C)O3)O[C@H]3OC(C)(C)O[C@@H]32)cc1`: 4.54% [at 11.4 µM] (inactive).
Regarding `COC(=O)c1c(-c2ccc3ccccc3c2)csc1NC(=O)Cc1ccc(OC)c(OC)c1`, the AC50 is 0.447 µM (active).
On the same count and under the same terms, the same measure for `COC(=O)c1sccc1NC(=O)c1cc(-c2ccc(C)cc2)nc2ccccc12`: 3.98 µM (active).
On the same count and under the same terms, the same measure for `CCCN1CNC(=S)N(c2cccc(C)c2C)C1`: “inactive”.
On to `COc1cccc(-c2nccc(NC3CCNCC3)n2)c1`, for which the activity, negative = inhibition was 9.19% [at 2.29 µM] (inactive).
Take `Cc1ccccc1C(=O)N/N=C/c1ccncc1`: the concentration at half-maximal activity (AC50) was 12.6 µM (active).
On the same count and under the same terms, next, `Cc1ccc(OCC(=O)NNC(=O)CCC(=O)Nc2ccc(C)cc2C)cc1`: “inactive”.
Regarding `CC(=O)N1CCC[C@@]2(CCN(c3ccncc3)C2)C1`, the AC50 result was “inactive”.
The same measure, in the same setting: the same measure for `C[C@@H](CCc1ccc(O)cc1)NCCc1ccc(O)c(O)c1`: “inactive”.
Same read-out and setting: the same measure for `CCOC(=O)C1CCCN(C(=O)c2sc3nc(-c4ccc(OC)cc4)cn3c2C)C1` (configuration not stated): 4.47 µM (active); for `Cc1ccccc1C(=O)NNC(=O)c1ccoc1C`: “inactive”.
Same read-out and setting: next, `COc1ccc2c(c1)CCC1C2CC[C@]2(C)[C@H](NCCCCCCN3C(=O)C=CC3=O)CC[C@@H]12` (some centres not stated): “inactive”; `COc1ccc(C(=O)N2CCC3(CCN(C)CC3)CC2)cc1`: “inactive”.
On to `Cn1c(=O)c2[nH]c(C3CCCC3)nc2n(C)c1=O`, for which the AC50 result is “inactive”.
In the case of `CCn1c(=O)[nH]c2ccccc21`, the AC50 result was “inactive”.
For the compound `COc1ccc(C(=O)CCN(C)C)c2ccccc12`, the half-maximal activity concentration (AC50) was 3.98 µM (active).
As to `C[N+]1(CCC[N+]2(C)C[C@H]3[C@H](C2)[C@H]2C=C[C@@H]3CC2)CCOCC1` (some centres not stated), the activity, negative = inhibition is -9.72% [at 11.4 µM] (inactive).
Turning to `COc1ccc2[nH]cc(CCNc3ncnc4ccc(-c5cccc(C#N)c5)cc34)c2c1`, the half-maximal activity concentration (AC50) is 0.0631 µM (active).
Take `CCSC(=N)N`: the AC50 result is “inactive”.
Still for that read-out and setting: the same measure for `CC(=O)c1ccc(S(=O)(=O)NC(=O)NC2CCCCC2)cc1`: “inactive”; for `Cc1nn(-c2ccccc2)c(C)c1/C=N/NC(=O)c1cc(-c2ccc(Cl)s2)[nH]n1`: 7.94 µM (active).
Same read-out and setting: the same measure for `CN(C)C(=N)N=C(N)N`: “inactive”; for `COC(=O)C1=C(CSc2nncn2C)NC(=O)NC1c1ccc(F)cc1` (configuration not stated): “inactive”.
Still for that read-out and setting: next, `Fc1ccc(CSc2ncnc3sc4c(c23)CCCC4)cc1`: 11.2 µM (active); `COc1ccc(-n2c(=O)c(-c3ccccc3)nc3cncnc32)cc1`: “inactive”; `O=C1Nc2ccccc2Nc2ncccc21`: “inactive”.
Consider `Cn1c(=O)cc(OCCCC(=O)Nc2cccnc2)c2ccccc21`, for which the AC50 result was “inactive”.
Take `O=C(N/N=C1/C[C@@H](O)[C@@H](O)[C@@H]2[C@H]3C(=O)N(c4ccc(F)cc4F)C(=O)[C@@H]3CC[C@@H]12)OCc1ccccc1`: the activity, negative = inhibition was -1.14% [at 11.4 µM] (inactive).
In the case of `Clc1ccccc1-c1nc(NC2CCNCC2)c2ccccc2n1`, the activity, negative = inhibition was 2.89% [at 2.29 µM] (inactive).
As to `CN(C)C(=O)c1ccc(-c2nccc(Nc3ccc(F)cc3)n2)cc1`, the activity, negative = inhibition is -2.83% [at 2.29 µM] (inactive).
Regarding `CCOc1ccc(C(=O)Nc2ccc(Cl)cn2)cc1Cl`, the AC50 entry is “inactive”.
With `CCc1c2c(nc3c(C(C)C)cccc13)-c1cccc(=O)n1C2`, the concentration at half-maximal activity (AC50) was 15.8 µM (active).
On the same count and under the same terms, the same measure for `O=C(O)C1CCC(=O)N(C2CC2)C1c1ccccc1` (configuration not stated): “inactive”.
For `Cc1ccc(C)c(-n2c(Cc3cc(=O)[nH]c(=O)[nH]3)nnc2SCC(=O)NCC2CCCO2)c1` (configuration not stated), the AC50 result is “inactive”.
As for `COc1ccc(CNc2ncnc3ccc(-c4cccnc4)cc23)c(OC)c1`, the activity, negative = inhibition is -24.5% [at 2.29 µM] (inactive).
Same read-out and setting: next, `CN(Cc1ccco1)c1ncnc2ccc(-c3ccccc3C#N)cc12`: -18.9% [at 2.29 µM] (inactive).
As for `Cc1cc(-c2cc(-c3ccc(Cl)cc3)nc(N)c2C#N)co1`, the half-maximal activity concentration (AC50) was 11.2 µM (active).
Turning to `COc1ccc(/C=N/NC(=O)c2ccn[nH]2)cc1COc1ccc(F)cc1`, the AC50 was 25.1 µM (active).
For `CN(C)c1ccc(-c2ccc3ncnc(NCc4ccccc4)c3c2)cc1`, the activity, negative = inhibition was -24.6% [at 2.29 µM] (inactive).
Turning to `Cc1scc2c1N(C(=O)CN1CCN(C)CC1)c1ccccc1NC2=O`, the concentration at half-maximal activity (AC50) result is “inactive and 2.51 µM (active)”.
`Cc1noc(C)c1-c1cc(NCc2cccs2)ncn1`: the activity, negative = inhibition was 17.3% [at 2.29 µM] (inactive).
In the case of `Clc1ccc(CSCCc2ccncc2)cc1Cl`, the AC50 was 0.0794 µM (active).
On the same count and under the same terms, the same measure for `COC(=O)[C@@]1(Cc2ccc(F)cc2)[C@H]2c3cc(C(=O)N4CCCC4)n(CCc4ccc(O)c(O)c4)c3C[C@H]2CN1C(=O)c1ccccc1`: 3.16 µM (active); for `CCN1CCN(CCCNC(=O)c2cc3cc4ccc(OC)cc4nc3o2)CC1`: “inactive”; for `O=C(CN(Cc1ccccc1Cl)C(=O)c1ccc(CN2CCOCC2)o1)NCC1CCCO1` (configuration not stated): “inactive”.
